Activity calls are given as the source filed them. Rule for the calls: active = hit-call score of the fitted dose curve at least 0.9, where 1 is the maximum; inactive = score below 0.9.
experiment: CCTE_Harrill_HTTr_Apoptosis_MCF7: CCTE's 6-hour Apoptosis Assessment for the High-Throughput Transcriptomics (HTTr) Platform, in MCF-7 cells cultured in DMEM + 10% fetal bovine serum, Harrill Lab (AID 2284011)
Source text: This is a cell-based assay that evaluates apoptosis using high content imaging to evaluate activation of caspase-3/7 using the CellEvent Caspase 3/7 Green detection reagent in 384-well format.One of seven assay components measured from the CCTE_Harrill_HTTr_Apoptosis assay. This was part of a full screening experiment. This is a cell-based assay that evaluates apoptosis in MCF-7 cells cultured in DMEM + 10% fetal bovine serum. High content imaging is used to evaluate activation of caspase-3/7 using the CellEvent Caspase 3/7 Green detection reagent. Measurements are taken at 6 hours after chemical dosing in 384-well format.The assay component endpoint CCTE_Harrill_HTTr_Apoptosis_MCF7 was analyzed with bidirectional fitting relation to DMSO as the negative control and baseline of activity. Using a type of viability reporter, gain-of-signal activity can be used to evaluate activation of caspase-3/7 using the CellEvent Caspase 3/7 Green detection reagent to understand changes in apoptosis. To generalize the intended target to other relatable targets, this assay endpoint is annotated to cell cycle, where the subfamily is apoptosis.
Chemicals were tested in MCF7 cells in an eight point dilution series with a six hour exposure duration.

Structure (SMILES) | outcome | AC50
CCCOC(=O)c1ccc(O)cc1 | inactive | –
CCC(C)(C)C1CCC(O)CC1 (stereo not given) | inactive | –
CC(C)(C)c1ccc(O)c(C(C)(C)C)c1 | inactive | –
O=c1c(-c2ccc(O)cc2)coc2cc(O)ccc12 | inactive | –
CC(C)CCCCCCOC(=O)CCCCC(=O)OCCCCCCC(C)C | inactive | –
NC(=O)N(O)[C@@H]1C=C[C@H](Oc2cccc(Oc3ccc(F)cc3)c2)C1 | inactive | –
Cc1cc(C)c(O)c(C)c1 | inactive | –
CC(C)(C)CC(C)(C)c1ccc(O)c(-n2nc3ccccc3n2)c1 | inactive | –
NC(=O)N1C(=O)C(C(=O)c2cc(Cl)cs2)c2cc(F)c(Cl)cc21 (stereo not given) | inactive | –
CCCCC(CC)COC(=O)CCCCC(=O)OCC(CC)CCCC (stereo not given) | inactive | –
CCOC(=O)CC(O)(CC(=O)OCC)C(=O)OCC | inactive | –
c1ccc2cc3c(ccc4ccccc43)cc2c1 | inactive | –
CCC(=C(c1ccc(O)cc1)c1ccc(OCCN(C)C)cc1)c1ccccc1 | – | 35.7 µM (active)
CCc1nn(C2CCCCC2)c2cc(C3(C#N)CCC(C(=O)O)CC3)ccc12 (stereo not given) | inactive | –
Cc1oc(-c2ccccc2)nc1CCOc1ccc(C[C@H](Nc2ccccc2C(=O)c2ccccc2)C(=O)O)cc1 | inactive | –
CC[C@H](c1ccc(O)cc1)[C@@H](CC)c1ccc(O)cc1 | inactive | –
CC(=O)CC(C)(C)O | inactive | –
C#C[C@]1(O)CC[C@H]2[C@@H]3CCC4=CC(=O)CC[C@@H]4[C@H]3CC[C@@]21C | inactive | –
CCc1ccc(CCOc2ccc(CC3SC(=O)NC3=O)cc2)nc1 (stereo not given) | inactive | –
CCCCCCCC(=O)O | inactive | –

Structure (SMILES) | outcome | AC50
Oc1cccc(O)c1 | inactive | –
COCC(C)O (stereo not given) | inactive | –
CC[C@H](C)[C@@H](C(=O)O)n1sc2ccccc2c1=O | inactive | –
ClC1=C(Cl)C(Cl)(Cl)C(Cl)=C1Cl | inactive | –
O=[N+]([O-])c1ccc(O)cc1 | inactive | –
CC(O)CO (stereo not given) | inactive | –
CC(=O)NC1(c2cccc(F)c2)CCN(CC[C@@]2(c3ccc(Cl)c(Cl)c3)CN(c3ccccc3)C(=O)CO2)CC1 | inactive | –
CC#C[C@]1(O)CC[C@H]2[C@@H]3CCC4=CC(=O)CCC4=C3[C@@H](c3ccc(N(C)C)cc3)C[C@@]21C | inactive | –
Cc1cc(CCN2CCN(c3nsc4ccccc34)CC2)cc2c1NC(=O)CC2(C)C | – | 63.6 µM (active)
c1ccc2c(c1)Cc1ccccc1-2 | inactive | –
O=C(O)Cc1cc(I)c(Oc2cc(I)c(O)c(I)c2)c(I)c1 | inactive | –
O=C(O)c1ccccc1C(c1ccc(O)cc1)c1ccc(O)cc1 | inactive | –
CCCCOCCO | inactive | –
CCCCC[C@H](O)CC(=O)CCc1ccc(O)c(OC)c1 | inactive | –
CCCCCCCCC(=O)O | inactive | –
OCCC(F)(F)C(F)(F)C(F)(F)C(F)(F)C(F)(F)C(F)(F)F | inactive | –
N#C[C@@H]1CC(F)(F)CN1C(=O)CNC1CC2CCC(C1)N2c1ncccn1 (stereo not given in full) | inactive | –
CC(O)C(=O)O (stereo not given) | inactive | –
O=C1OC2(c3ccccc31)c1cc(Br)c(O)c(Br)c1Oc1c2cc(Br)c(O)c1Br | – | 1.92 µM (active)
COc1ccc([N+](=O)[O-])cc1N | inactive | –

Reference: PubChem BioAssay (EPA / NIEHS)
